# Inconclusive results are not listed. Entries that show only a call come without a potency. Calls of active or inactive are those of the source. The call rests on the fitted dose curve; in most records, active means well fitted inhibition curve with a large enough effect; inconclusive means small, poorly fitted or top-dose-only effect; inactive means flat fitted curve, though single readings scatter. Peptide text beside a SMILES is read from it.
# System: AA1029
# Assay: qHTS profiling for inhibitors of Plasmodium falciparum proliferation (AID 504749); further: nearly all actives have a fitted effect of over 60% in size
# Settings: P. falciparum in erythrocytes, SYBR Green DNA, 72 h; series mostly up to 12.8 µM
# In short: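 P. falciparum-infected erythrocytes (0.3% parasitemia, 2.5% hematocrit final) were exposed to compounds for 72 h at 37 C in 5% CO2, then lysed with SYBR Green buffer overnight at room temperature; parasite DNA fluorescence was normalized to artemisinin and DMSO controls.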
# Potency means the concentration at half of the fitted maximal effect.
row,SMILES,Potency
1,CCC(C)C(=O)OC1CCC=C2C=CC(C)C(CCC3CC(O)CC(=O)O3)[C@@H]21 (some centres not stated),inactive
2,C[C@]1(c2ccccc2)OC(C(=O)O)=CC1=O,inactive
3,OCC1OC([S-])[C@H](O)C(O)C1O.[Au+] (some centres not stated),inactive
4,COC(=O)N/N=C/C1=C[N+](=O)c2ccccc2[N+]1=O,inactive
5,CN1CC(=O)N=C1N,inactive
6,CNC1CC(N)[C@H](O)[C@@H](O[C@@H]2OC(CO)C3OC4(OC(C(N)CO)C(O)C(O)C4O)O[C@@H]3[C@H]2O)C1O (some centres not stated),inactive
7,COC1C=CO[C@@]2(C)Oc3c(C)c(O)c4c(O)c(c(C=NN5CCN(C)CC5)c(O)c4c3C2=O)NC(=O)/C(C)=C\C=CC(C)C(O)[C@@H](C)C(O)C(C)[C@H](OC(C)=O)C1C (some centres not stated),2 µM (active)
8,CC(=O)N[C@@H]1C(O)OC(CO)C(O)C1O (some centres not stated),inactive
9,CCC(CCC(C)C1CCC2C3CC=C4CC(O)CC[C@@]4(C)C3CC[C@@]12C)C(C)C (some centres not stated),inactive
10,O=C1OC(CO)C(O)C(O)C1O (configuration not stated),inactive
11,COc1ccc(CC(N)C(=O)NC2C(CO)OC(n3cnc4c(N(C)C)ncnc43)C2O)cc1 (configuration not stated),1 µM (active)
12,CCCC(=O)O[C@]1(C(=O)CO)CCC2[C@@H]3CCC4=CC(=O)CC[C@]4(C)C3C(O)C[C@]21C (some centres not stated),inactive
13,COC(=O)C(Cc1ccccc1)NC(=O)C(N)CC(=O)O (stereo not drawn) (H-Asp-Phe-OMe; configuration not given here),inactive
14,CC[C@@]12CCCN3CCc4c(n(c5ccccc45)[C@](O)(C(=O)OC)C1)C32 (some centres not stated),inactive
15,CC1(C)SC2C(N3C(=O)C(c4ccccc4)NC3(C)C)C(=O)N2C1C(=O)O (configuration not stated),inactive
16,CC1CCC(C(C)C)C(=O)C1 (configuration not stated),inactive

row,SMILES,Potency
1,CC(=O)N[C@H](CC(C)C)C(=O)O,inactive
2,CC(C)C1CCC(C(=O)NC(Cc2ccccc2)C(=O)O)CC1 (configuration not stated),inactive
3,COc1ccc2cc(C(C)CO)ccc2c1 (configuration not stated),inactive
4,COc1ccc2cc1Oc1ccc(cc1)CC1c3c(cc4c(c3Oc3cc5c(cc3OC)CCN(C)C5C2)OCO4)CCN1C (configuration not stated),3.55 µM (active)
5,CNC1C(OC2C(O[C@@H]3C(O)C(O)[C@@H](N=C(N)N)C(O)C3N=C(N)N)OC(C)[C@@]2(O)CO)OC(CO)C(O)C1O (some centres not stated),inactive
6,CC1C2CCC3C4CC=C5CC(N(C)C)CC[C@@]5(C)C4CC[C@@]32CN1C (some centres not stated),inactive
7,C[C@]12C=CC(=O)C=C1CCC1C2C(O)C[C@]2(C)C1CC[C@]2(O)C(=O)CO (some centres not stated),inactive
8,COc1ccc2c(c1)N(C[C@@H](C)CN(C)C)c1ccccc1S2,inactive
9,CCOC(=O)C1=CC(OC(CC)CC)C(NC(C)=O)C(N)C1 (configuration not stated),inactive
10,CN(C)CCc1c[nH]c2ccc(CC3COC(=O)N3)cc12 (configuration not stated),inactive
11,NCC1CCC(N)C(O[C@@H]2C(O)[C@H](O[C@H]3OC(CO)C(O)C(N)C3O)[C@@H](N)C[C@H]2N)O1 (some centres not stated),inactive
12,OCC1O[C@H](OC2C(CO)O[C@@](O)(CO)C2O)C(O)C(O)C1O (some centres not stated),inactive
13,CC1(C)OC2CO[C@]3(COS(N)(=O)=O)OC(C)(C)OC3C2O1 (some centres not stated),inactive
14,CC(=O)OC1CCC2C3CCc4cc(O)ccc4C3CCC12C (configuration not stated),inactive
15,CN(C)CCCOC1C(C(O)CO)OC2OC(C)(C)O[C@@H]21 (some centres not stated),inactive
16,COc1cc(C2c3cc4c(cc3C(O[C@@H]3OC5COC(c6cccs6)OC5C(O)C3O)C3COC(=O)C23)OCO4)cc(OC)c1O (some centres not stated),2.24 µM (active)
